Compound activity as filed in PubChem.
This is a sample that favours compounds with a hit; in the whole collection about 12% have one here.
G9a block = G9a (human) methyltransferase inhibition | 350,000 tested, 8.8% active | G9a H3K9 monomethylation, AlphaScreen, 2 h | Potency, µM (top dose mostly 102 µM), for the others: at the top dose activity, negative = inhibition, hits mostly inhibitors; note: % is set by controls: 0 for no effect and ±100 for the full control effect; nearly all actives have a fitted effect of over 75% in size
Target sequence (Q96KQ7 913-1193 limits assumed): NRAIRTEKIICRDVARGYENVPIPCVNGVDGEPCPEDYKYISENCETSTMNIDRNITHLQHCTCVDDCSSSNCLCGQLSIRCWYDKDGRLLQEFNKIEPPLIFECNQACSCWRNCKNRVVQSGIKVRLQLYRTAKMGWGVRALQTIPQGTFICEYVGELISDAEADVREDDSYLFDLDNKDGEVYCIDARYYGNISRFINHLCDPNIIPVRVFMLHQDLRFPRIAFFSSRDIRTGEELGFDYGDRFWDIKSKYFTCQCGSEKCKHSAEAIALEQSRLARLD
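Signal arises when biotinylated H3K9 peptide, once monomethylated, bridges streptavidin donor and antibody-captured acceptor beads. Enzyme at 20 nM was preincubated 15 min with test compounds; peptide 500 nM and SAM 20 uM then reacted for 2 h.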
HP1b chromo inh = blocks HP1-beta chromodomain binding to methylated histone tails; P83916; AlphaScreen HP1-beta / biotin-H3K9me3 peptide binding; Potency, µM (series often up to 114 µM), without a hit: top-dose activity change, negative = inhibition, usual class: inhibitors; 390,000 tested, 0.56% active; note: nearly all actives have a fitted effect of over 70% in size
Target sequence (P83916 whole entry, looked up): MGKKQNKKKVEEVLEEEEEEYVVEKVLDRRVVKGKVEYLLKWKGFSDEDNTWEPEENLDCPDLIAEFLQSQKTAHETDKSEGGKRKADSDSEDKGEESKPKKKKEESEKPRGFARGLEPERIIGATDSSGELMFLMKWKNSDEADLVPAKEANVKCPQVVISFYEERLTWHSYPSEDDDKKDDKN
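AlphaScreen: HP1-beta (50 nM) preformed 30 min with biotin-H3(1-18)K9me3 peptide (50 nM) in PBS pH 7.4, 0.01% Tween-20. Compound added for 30 min at RT, then streptavidin donor/nickel chelate acceptor beads (10 ug/mL) for 30 min.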
BAZ2B block = inhibitors of human BAZ2B bromodomain; Q9UIF8; Potency, µM (doses to about 114 µM), inactives show at the highest dose activity change, negative = inhibition, usual class: inhibitors; AID 504333; 360,000 tested, 4.4% active; AlphaScreen BAZ2B-H3K14Ac peptide displacement; note: % is set by controls: 0 for no effect and ±100 for the full control effect; nearly all actives have a fitted effect of over 60% in size
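Multi-concentration screen (max 110 uM) measuring displacement of acetylated histone H3 peptide from BAZ2B by AlphaScreen, using 50 nM protein, 50 nM peptide and 10 ug/mL streptavidin donor plus Ni-chelate acceptor beads.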
JMJD2A Tudor inh = inhibitors of human JMJD2A Tudor domain; O75164; Potency, µM (titrated, usually from 114 µM), for the others: top-dose activity change, negative = inhibition, hits mostly inhibitors; AlphaScreen JMJD2A-Tudor / H3K4me3 peptide binding; 390,000 tested, 4.4% active; note: % is set by controls: 0 for no effect and ±100 for the full control effect; nearly all actives have a fitted effect of over 50% in size
L3MBTL1 inh = blocks human L3MBTL1; Q9Y468; AlphaScreen L3MBTL1–H3K9me1 peptide binding; Potency, µM (titrated, usually from 57.1 µM), inactives show at the highest dose activity, negative = inhibition, usual class: inhibitors; 230,000 tested, 0.66% active; AID 485360; note: % is set by controls: 0 for no effect and ±100 for the full control effect; nearly all actives have a fitted effect of over 60% in size
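First, the protein-peptide complex forms for 30 min at room temperature (L3MBTL1 50 nM, biotinylated H3K9me1 peptide 75 nM). Next, compounds are pin-transferred and incubated 30 min. Finally, AlphaScreen beads are added and read after 30 min.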
Sfp PPTase inh = blocks B. subtilis Sfp PPTase activity. Q9F4F7. Biochemical Sfp PPTase activity, qHTS. Potency, µM, inactives show largest response in the series, negative = inhibition, usual class: inhibitors. 310,000 tested, 3.5% active. AID 1490;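 note: the enzyme is Sfp with the accession as filed and its product quenches rhodamine fluorescence; 0% = enzyme reaction without inhibitor and -100% = no enzyme wells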
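After 15 min at room temperature with compound, 15 nM Sfp received 5 uM rhodamine-CoA plus 12.5 uM BHQ-2-ybbR (50 mM Hepes pH 7.6, 10 mM MgCl2). Rate came from the fluorescence difference over 30 min, ex 525/em 598 nm.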
An asterisk follows results filed as active; ? = inconclusive; / = not tested or not shown; [ ] = dose if it differs, or a comment. Calls come from the whole dose curve; as a rule, active = well fitted curve in the direction sought with a large enough effect; inconclusive = small, poorly fitted or top-dose-only effect, or another doubt; inactive = no such curve, though single readings can be large; an effect the other way counts as inactive or inconclusive. Potency is the fitted concentration of half-maximal effect.

SMILES	G9a block	HP1b chromo inh	BAZ2B block	JMJD2A Tudor inh	L3MBTL1 inh	Sfp PPTase inh
COc1ccc(N2CCN(CCCNC(=O)C3(S(=O)(=O)c4ccc(Cl)cc4)CC3)CC2)cc1	?	?	?	50µM*	-3%	-9%
NC(=O)c1c(NC(=O)c2ccccc2)sc2c1CCN(Cc1ccccc1)C2	3%	47%	-4%	-18%	3%	15%
Cc1[nH]c2ccccc2c1/C=N\NC(=O)c1ccco1	-2%[0.501 µM]	18%	-18%	-18%	/	1%
COc1ccc(Cc2nc(-c3cccs3)no2)cc1OC	50µM*	36%	0%	-2%	9%	-1%
Cc1ccc(-n2c(-c3cccnc3)n[nH]c2=S)c(C)c1	1.6µM*	10%	4%	5µM*	/	6%
CCOC(=O)C1=C(C)NC(=O)NC1c1ccc(-c2ccc(Cl)cc2)o1 (stereo unspecified)	-9%	14%	-24%	-26%	-5%	8%
COc1ccc(NC(=O)CN(C)CC(=O)Nc2cccc(C(C)=O)c2)cc1	4.5µM*	?	35µM*	10µM*	/	?
CC(=O)Nc1ccc(NC(=O)CCc2c(C)nc3c(c(C)nn3-c3ccc(C)cc3)c2C)cc1	17%[59 µM]	60%	11%	-12%	/	/
CCOc1ccc(S(=O)(=O)N2CCN(c3nc(-c4ccccc4)nc4ccccc34)CC2)cc1	/	18%	/	-20%	/	/
CCOP(=O)(O)c1ccccc1OCCOc1ccccc1P(=O)(O)OCC	45µM*	81%	?	-17%	/	-7%
CCc1ccc(S(=O)(=O)/N=C2/C=C(Sc3ncn[nH]3)C(=O)c3ccccc32)cc1	1.4µM*	?	45µM*	4µM*	?	3.5µM*
CCN1CCN(C(=O)c2ccc(Sc3ccccc3Cl)c([N+](=O)[O-])c2)CC1	32µM*	-1%	-33%	?	-10%	-11%
Clc1ccc(CSc2ncccn2)cc1	32%[59 µM]	66%	38%	61%	-3%[11.4 µM]	-6%
CC(=O)N(C)c1ccc(N=Cc2cc3c(cc2[N+](=O)[O-])OCO3)cc1	/	-8%	/	-21%	/	/
COc1cccc(C2CC(=O)Nc3c2c(=O)[nH]c2ncnn32)c1 (stereo unspecified)	1%	25%	-4%	35µM*	/	2%
CCCCNC(=O)NS(=O)(=O)c1ccc(C(=O)O)cc1	/	/	/	/	/	20%
Cc1ccc(NC(=O)CSc2nc3ccc(NC(=O)c4cccs4)cc3s2)c(C)c1	-23%[59 µM]	32%	-7%	-6%	/	/
Cc1cc(C)cc(-n2c(SCC(=O)Nc3ccccc3)nc3c(oc4ccccc43)c2=O)c1	1%[59 µM]	38%	-12%	-8%	/	/
Cc1cc(C)nc(Nc2ncc(O)n2-c2ccccc2)n1	107%[59 µM]	15%	-37%	56µM*	-2%	?
Cc1cc(N2CCN(C)CC2)nc2ccc(NC(=S)N3CCCCCC3)cc12	56µM*	0%[57 µM]	-34%	-35%	/	-9%
C(=N\Nc1nc2ccccc2[nH]1)/c1ccc2c(c1)OCCO2	?	-21%	?	?	-9%	25µM*
Cc1ccc(-c2nnc(Nc3cccc(Cl)c3)c3ccccc23)cc1S(=O)(=O)N1CCN(C)CC1	7.9µM*	6%	?	?	/	/
Cc1n[nH]c(C)c1Sc1ccccc1N=Cc1cc([N+](=O)[O-])ccc1O	10µM*	/	4%	/	/	-5%
Cc1cc(Cl)ccc1N=c1ssnc1Cl	1.8µM*	22µM*	8.9µM*	79µM*	/	7.1µM*
Cn1c(=S)n(/N=C/c2ccc3c(c2)OCO3)c2ccccc21	0%	30%	-2%	-21%	1%	-21%
SMILES	G9a block	HP1b chromo inh	BAZ2B block	JMJD2A Tudor inh	L3MBTL1 inh	Sfp PPTase inh
COc1ccc(/C=N/N=C2/NC(=O)C(CC(=O)O)S2)cc1OCc1ccc(Cl)cc1Cl (stereo unspecified)	79µM*	-17%	50µM*	?	?	-26%
CSc1nc2sc3c(c2c(=O)n1Cc1ccccc1)CCC(C(C)(C)C)C3 (stereo unspecified)	-34%[59 µM]	21%	-15%	-4%	/	/
Cc1cc(N2CCN(C)CC2)nc(=S)[nH]1	40µM*	54%	-30%	-9%	9%	50µM*
Cc1ccc(N2CC(C(=O)Nc3nc4ccc(S(C)(=O)=O)cc4s3)CC2=O)cc1 (stereo unspecified)	/	35%	?	-22%	/	45µM*
CC(C)(C)OC(=O)N/N=C/c1cc(N=Nc2ccccc2)ccc1O	17%[59 µM]	-25%	?	?	-4%	21%
Cc1cccc(Cl)c1OCCCn1ccnc1	10µM*	28µM*	28µM*	7.9µM*	-3%	-24%
COc1ccc(OC)c(C2c3c(oc4ccc(C)cc4c3=O)C(=O)N2CCCN(C)C)c1 (stereo unspecified)	9%[59 µM]	30%	-3%	-8%	/	/
CC(=O)c1cc2c(cc1NC(=O)CCCC(=O)O)OCO2	-4%	36%	9%	-3%	5%	25%
COc1ccc(NC(=O)c2c(NCc3sccc3C)sc3c2CCCCC3)c(OC)c1	11µM*	-18%	32µM*	?	/	/
Cc1[nH]n(S(=O)(=O)c2ccccc2)c(=O)c1N=Nc1cccc(Cl)c1	/	30%	6%	-17%	-2%	6%
CCOc1ccc(OCCCCNC(C)(C)C)cc1	22µM*	-5%	50µM*	35µM*	4%	?
O=C1CCCC2=C1C1(CCCC1)N=C(Nc1nc3ccccc3n1Cc1ccccc1)N2	/	/	/	-21%	/	/
COC(=O)c1[nH]c(C)c(/C(O)=C2\C(=O)C(=O)N(CCN(C)C)C2c2ccc(OC)cc2)c1C (stereo unspecified)	-11%[59 µM]	/	/	/	1%	14%
COc1ccc2sc(-c3ccccc3OC)c(-c3ccc(OCCN(C)C)cc3)c2c1	/	-35%	/	50µM*	-9%	/
COc1ccc(-c2ccc3ncnc(N(C)Cc4csc(C)n4)c3c2)cc1OC	/	/	/	-15%	/	/
CCCN(CCC)C(=O)Cn1c(=O)n(-c2ccc(Cl)c(Cl)c2)c(=O)c2c(C)c(C(=O)N(C)C)sc21	7%[59 µM]	15%	0%	-18%	/	/
COc1cc2c(cc1OC)C1O[C@](CCCCN3C(=O)c4ccccc4C3=O)(C2)Oc2c1c(=O)oc1ccc(F)cc21	?	/	8.9µM*	/	/	-19%
O=C(/C=C/c1ccc(F)cc1)c1cc(Br)ccc1O	100%	43%	-3%	23%	51%	-3%
COc1ccccc1CNS(=O)(=O)c1ccc(-n2cnnn2)c(OC)c1	28µM*	-17%	-18%	-10%	/	-9%
COc1ccccc1CNC(=O)CSC1=NCCS1	?	27%	1%	1%	4%	0%
